Hit rate of the full screen: of about 69,000 compounds, about 1,000 (1.4%) showed an effect of 50% or more. The list comes from a sample in which strong results are over-represented; it also holds similar structures and randomly drawn compounds.
System: Leishmania donovani
Experiment: Leishmania intramacrophage assay
Format: functional, organism-based
Parameters: scale not given: in the data most compounds retested in dose-response had high values

## CC(O)CN1CCC(CNCc2cccc(C(F)(F)F)c2)CC1 (stereo not drawn)
30.3 µM, […]
  Percent Effect: 35.92%

## COC(=O)c1cc(NCC(=O)NC(N)=O)cc(C(F)(F)F)c1
30.3 µM, […]
  Percent Effect: 10.64%

## C(=C\c1ccccc1)/CNCC1CCc2nncn2C1 (stereo not drawn)
30.3 µM, […]
  Percent Effect: -5.474%

## O=C(Nc1ccccc1F)NC1(CO)CCOCC1
30.3 µM, […]
  Percent Effect: 37.09%

## Cc1nc(CN2C[C@@H]3CN(C(=O)c4ccnnc4)C[C@@H]3C2=O)cs1.O=C(O)C(F)(F)F
30 µM, 30.03 µM
  Percent Effect: 13.66%

## CC(C)(C)n1ncc2c1CCCC2NCc1cccc2c1OCCO2 (stereo not drawn)
30 µM
  Percent Effect: 39.91%

## COc1c(CC2CC(C(=O)O)=NO2)c(Br)c2c(c1OC)OCO2 (stereo not drawn)
30.3 µM, […]
  Percent Effect: 9.318%

## Cc1noc(CNC(=O)N2CCN(c3nc(C)c(C)s3)CC2)n1
30.3 µM, […]
  Percent Effect: 0.7779%

## O=C(CN1CCOC(Cn2cccn2)C1)NCc1ccco1 (stereo not drawn)
30 µM
  Percent Effect: 30.39%

## OC(CNC1CCOCC1)c1ccc(Cl)c(F)c1 (stereo not drawn)
30.3 µM, […]
  Percent Effect: 9.683%

## CC(=O)N1CCCCC[C@@H]2[C@@H]1[C@H](c1cccc(F)c1)CN2C(=O)C1CC1
30.3 µM, […]
  Percent Effect: 16.49%

## Cc1nc[nH]c1-c1nccn1CCN1CCOC1=O
30.3 µM, […]
  Percent Effect: 3.243%

## CCOC(C)C(=O)NCCNS(C)(=O)=O (stereo not drawn)
30.3 µM, […]
  Percent Effect: 50.09%

## CC(C)COC(C)C(=O)NCc1ccccc1 (stereo not drawn)
30 µM
  Percent Effect: 13.02%

## CC(C)C(=O)NCCNC(=O)C(C)OCC(F)(F)F (stereo not drawn)
30.3 µM, […]
  Percent Effect: 28.18%

## CC(C)COC(C)C(=O)NCCNC(=O)C(C)C (stereo not drawn)
30.3 µM, […]
  Percent Effect: 43.81%

## CC(CC(=O)NCCNS(C)(=O)=O)C1CCCCC1 (stereo not drawn)
30.3 µM, […]
  Percent Effect: 12.79%

## CC(C)COC(C)C(=O)NCCNS(C)(=O)=O (stereo not drawn)
30.3 µM, […]
  Percent Effect: 50.97%

## CCOCC(O)CN1CCN(C(=O)c2ccc(C)nc2)CC1 (stereo not drawn)
30 µM
  Percent Effect: 29.83%

## COc1ccc(Br)cc1CCC(=O)N1CCCC(O)C1 (stereo not drawn)
30.3 µM, […]
  Percent Effect: 6.225%

## N#Cc1cccc(OCCN2CCCC(c3noc(C4CC4)n3)C2)c1 (stereo not drawn)
30.3 µM, […]
  Percent Effect: 32.43%

## COCC1CN(S(=O)(=O)c2cccs2)Cc2ncnn2C1 (stereo not drawn)
30.3 µM, […]
  Percent Effect: 38.74%

## Cc1ccccc1C(=O)Nc1cnn(CCN2CCOCC2)c1
30 µM
  Percent Effect: 17.38%

## CC(C)CS(=O)(=O)Nc1ccc2c(c1)OCC(C)(C)C(=O)N2C
30.3 µM, […]
  Percent Effect: -17.18%

## CSc1ccc(CNC(=O)C2CC(=O)N(C(C)(C)C)C2)cc1 (stereo not drawn)
30.3 µM, […]
  Percent Effect: 55.18%

## CCN1CC(C(=O)NCc2cccc(SC)c2)CC1=O (stereo not drawn)
30.3 µM, […]
  Percent Effect: -29.4%

## CN(C)S(=O)(=O)c1ccc(CNC(=O)C2CC(=O)N(C(C)(C)C)C2)cc1 (stereo not drawn)
30.3 µM, […]
  Percent Effect: 21.08%

## O=c1[nH]c(-c2ccc(F)c(F)c2)nc2c1CCNC2
30.3 µM, […]
  Percent Effect: 51.76%

## O=c1[nH]c(-c2ccc(Cl)cc2)nc2c1CCNC2
30.3 µM, […]
  Percent Effect: 20.84%

## O=c1[nH]c(-c2ccc(F)cc2)nc2c1CCNC2
30.3 µM, […]
  Percent Effect: 23.84%

## Cc1nc(CN2C[C@@H]3CCCO[C@@H]3[C@H](NC(=O)CC3CC3)C2)cs1.O=C(O)C(F)(F)F
30.3 µM, […]
  Percent Effect: 13.13%

## CC(=O)NCC(=O)N1CCC2(COCc3c(C)nc(N(C)C)nc32)C1 (stereo not drawn)
30.3 µM, […]
  Percent Effect: 0.3657%

## Cc1ccoc1C(=O)N1CC[C@H]2C[C@H](c3nnc(C4CC4)o3)O[C@@H]2C1
30.3 µM, […]
  Percent Effect: 7.701%

## Cc1cc(C(=O)Cn2cnnc2[S+](C)[O-])cc(C)c1F (stereo not drawn)
30.3 µM, […]
  Percent Effect: 9.03%

## CCCc1nn(C2CCN(C(C)C)C2=O)c(=O)o1 (stereo not drawn)
30.3 µM, […]
  Percent Effect: 51.41%

## CCCc1nn(C2CCN(C3CC3)C2=O)c(=O)o1 (stereo not drawn)
30.3 µM, […]
  Percent Effect: -13.56%

## CCCc1nn(C2CCCN(C(C)C)C2=O)c(=O)o1 (stereo not drawn)
30.3 µM, […]
  Percent Effect: -18.62%

## CN1C(=O)C2(CCN(C(=O)c3ccccc3)CC2)c2cc(F)ccc21.Cl
30.3 µM, […]
  Percent Effect: 50.2%

## CC(=O)N1CCC2(CC1)C(=O)N(C)c1ccc(F)cc12
30.3 µM, […]
  Percent Effect: 29.57%

## CC(Oc1ccc(F)c(F)c1)C(=O)N(CC(N)=O)C1CCCC1 (stereo not drawn)
30.3 µM, […]
  Percent Effect: -10.08%

## CCc1nccn1C1CCCN(C(=O)c2cc3nc(C)ccc3o2)C1 (stereo not drawn)
30 µM, 30.03 µM
  Percent Effect: 3.953%

## Cc1nn(C)c2cn(C(C)C(=O)NCc3cccc(F)c3)nc12 (stereo not drawn)
30.3 µM, […]
  Percent Effect: -38.24%

## CCn1nccc1CNC(=O)C(C)n1cc2c(n1)c(C)nn2C (stereo not drawn)
30 µM, 30.03 µM
  Percent Effect: -8.273%

## COc1ccccc1CNC(=O)C(C)N1CC(n2cc(C)cn2)C1 (stereo not drawn)
30.3 µM, […]
  Percent Effect: 25.52%

## COc1ccccc1CNC(=O)Cn1ncc2c1c(C)nn2C
30 µM, 30.03 µM
  Percent Effect: 13.53%

## CCc1nc(NCc2ccccn2)c2c(n1)c(C)nn2C
30.3 µM, […]
  Percent Effect: -38.07%

## Cc1nn(C)c2cn(C(C)C(=O)NCc3ccc(F)cc3)nc12 (stereo not drawn)
30.3 µM, […]
  Percent Effect: 25.73%

## Cc1nc(NCc2ccccn2)c2c(n1)c(C)nn2C
30.3 µM, […]
  Percent Effect: 42.28%

## Cc1nn(C)c2c(NCc3ccccn3)ncnc12
30.3 µM, […]
  Percent Effect: 50.68%

## Cc1nn(C)c2cn(C(C)C(=O)NCc3cccnc3)nc12 (stereo not drawn)
30 µM, 30.03 µM
  Percent Effect: 8.191%

## Cc1nn(C)c2cn(C(C)C(=O)NCc3ccccn3)nc12 (stereo not drawn)
30.3 µM, […]
  Percent Effect: 50.14%

## COc1ccccc1CNC(=O)C(C)n1cc2c(n1)c(C)nn2C (stereo not drawn)
30.3 µM, […]
  Percent Effect: 52.43%

## Cc1nn(C)c2cn(C(C)C(=O)NCc3ccncc3)nc12 (stereo not drawn)
30.3 µM, […]
  Percent Effect: 59.59%

— ChEMBL document CHEMBL3988442, “University of Dundee, Small-Polar-MMV Screening Library” (2021)
